# Assay results published in article PMC5540273 (PLoS ONE, 2017).
# System: MELK
# Settings: concentration: 1 μM, replicates: in singlicate; n = 1
# 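Further: KINOMEscan kinase panel screen.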
row,SMILES,%Inh [%]
1,CCn1c(-c2cccnc2O)nc2cnccc21 [SB-736715],1
2,Cl.Oc1ccc(-c2nc(-c3ccccc3)[nH]c2-c2ccncc2)cc1 [SB-428218],2
3,CC(=O)Nc1nc2cnc(Nc3cc(NC(=O)c4cccc(CCC#N)c4)ccc3C)nc2s1,0
4,O=S(=O)(c1ccc(-c2ccnc3[nH]ccc23)cc1)N1CCCC1 [GSK846226],7
5,CN1C(=O)C(Nc2ccc(Cl)c(C(=O)O)c2)=C(c2ccc(Cl)cc2)C1=O [SB-404290],4
6,Fc1cc(Cl)ccc1Nc1ccnc2cc(I)ccc12 [GW551191],16
7,O=c1cc(N2CCOCC2)nc2n(Cc3cccc(Cl)c3Cl)ccn12 [GSK2286295],0
8,Cn1ccc2ncnc(Oc3ccc(NC(=O)Nc4ccccc4)cc3)c21,16
9,COc1cc(Nc2nccc(N3CCC(NC(=O)Nc4cc(C)ccc4C)C3)n2)cc(OC)c1OC (stereo not drawn) [GSK1379762],5
10,CC(C)(C)c1ccc(C(=O)Nc2cn3cc(Cl)ccc3n2)cc1,1
11,COc1ccccc1CNC(=O)c1cc(C(=O)c2ccccc2C)c[nH]1 [GSK364507],0
12,O=C(O)COc1ncnc2cc(-c3ccc4[nH]ncc4c3)sc12,21
13,CS(=O)(=O)c1ccc(-c2nc3n(c2-c2ccncc2)CCC3)cc1 [SKF-105942],0
14,Cc1c(Cn2ccn3c(=O)cc(N4CCOCC4)nc23)cccc1C(F)(F)F [GSK2289044],21
15,O=C(Nc1n[nH]c2cc(-c3cccc(F)c3F)ccc12)C1CC1 [SB-733894],0
16,Cc1csc(-c2nc(Nc3ccncc3)c3ccccc3n2)n1 [GW869640],24
17,Cl.NC(=O)c1cccc(Nc2nccc(Nc3ccc(Oc4cccc(Cl)c4)c(Cl)c3)n2)c1 [GW659008],0
18,O=C1NC(=O)C(N2CCc3ccccc32)=C1c1ccccc1Cl [SB-373598],12

row,SMILES,%Inh [%]
1,COC(=O)c1c(-c2ccccc2)c2cc(C(=O)O)ccc2c(=O)n1Cc1ccccc1,0
2,Cc1cc(-c2ccc3c(c2)CC[C@@H](N[C@@H](C)c2ccccc2)C3)cnc1N.Cl [GW412617],36
3,Nc1ncnc2[nH]c(-c3ccccc3)nc12 [AH5015],0
4,O=C(Nc1n[nH]c2nc(-c3nccs3)c(Br)cc12)C1CC1 [SB-742251],0
5,Cc1ccccc1-n1cnc2c(N)ncnc21 [SKF-97510],0
6,Clc1cc(Cl)cc(Nc2ccnc(Nc3cc(Cl)cc(Cl)c3)n2)c1 [GSK175726],8
7,Cn1ccc2ncnc(Oc3ccc(Nc4nc5ccccc5[nH]4)cc3)c21,0
8,CCCc1ccc(S(=O)(=O)NC2CCN(c3ccnc(Nc4ccc(F)cc4)n3)C2)cc1 (stereo not drawn) [GSK1379715],0
9,COc1cc2nccc(Nc3ccc(NC(=O)c4ccc(C)cc4)c(O)c3)c2cc1OC.Cl [GW440132],0
10,CCn1c(-c2ccccn2)nc2cnccc21 [SB-736398],22
11,Cl.O=C(Nc1cccc(-c2nn3ncccc3c2-c2ccnc(Nc3cccnc3)n2)c1)c1c(F)cccc1F [GSK312879],3
12,Cc1ccc(NC(=O)Nc2cccc(Cl)c2)cc1-c1ccc(C(=O)Nc2ccncc2)cc1 [GSK1398468],0
13,O=C(Nc1ccc2c(c1)OCO2)NC1CCN(c2ccnc(Nc3ccc(F)cc3)n2)C1 (stereo not drawn) [GSK1379724],0
14,COc1ccc(Nc2nccc(NCCNC(=O)Nc3ccccc3F)n2)cc1 [GSK1379901],0
15,COc1ccc(Nc2nccc(-c3cccc(NC(=O)c4cc5cc(F)ccc5[nH]4)c3)n2)cc1 [GSK1229782],10
16,Cc1cc(N2Cc3ccccc3C2)nc(Nc2ccc(S(=O)(=O)N3CCOCC3)cc2)n1.Cl [GSK1669917],0
17,COc1ccc(CNC(=O)NC2CCN(c3ccnc(Nc4cc(OC)c(OC)c(OC)c4)n3)C2)cc1 (stereo not drawn) [GSK1379748],0
18,Cc1ccc(-c2cc(-c3c[nH]nc3-c3ccccn3)ccn2)cc1 [GW684088],25
